Reference: the supplement of paper PMC6897291
Structures can show the parent of a compound that is named as a salt.

Tests used:
U-2932 [1] = assay: growth inhibition by drug alone (1 - RLU/untreated control) (fraction); higher = stronger inhibition; details: 177Lu-lilotomab satetraxetan 0 ug/ml
Procedure, shortened: (§1)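 Compound doses on the pre-printed Selleck Cambridge Cancer Compound library plates were 10/100 nM for RIVA cells and 10/1,000 nM for U-2932 cells, seeded at 3,000 cells/well. Before seeding, cells were washed after 18 h with or without a radiolabelled anti-CD37 antibody conjugate (~600 MBq/mg; 0.5 µg/ml RIVA, 1 µg/ml U-2932). Growth inhibition was derived from RealTime-Glo luminescence relative to untreated no-drug control wells. Readings were taken daily starting on day 3, each after 1 h at 37°C, and each well's RLU was divided by the mean of 48 such wells per plate and subtracted from 1.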

U-2932 [2] = assay: growth inhibition by drug plus 177Lu-lilotomab satetraxetan (1 - RLU/untreated control) (fraction); higher = stronger inhibition; details: 177Lu-lilotomab satetraxetan 1 ug/ml
Procedure, shortened: as §1

RIVA [3] = assay: as above; details: 177Lu-lilotomab satetraxetan 0.5 ug/ml
Procedure, shortened: as §1

RIVA [4] = assay: growth inhibition by drug alone (1 - RLU/untreated control) (fraction); higher = stronger inhibition; details: 177Lu-lilotomab satetraxetan 0 ug/ml
Procedure, shortened: as §1

Row | SMILES | growth inhibition by drug alone (U-2932 [1]; 10 nM, time (day): 3) | growth inhibition by drug alone (U-2932 [1]; 10 nM, time (day): 4) | growth inhibition by drug alone (U-2932 [1]; 10 nM, time (day): 5) | growth inhibition by drug alone (U-2932 [1]; 10 nM, time (day): 6) | growth inhibition by drug alone (U-2932 [1]; 1000 nM, time (day): 3) | growth inhibition by drug alone (U-2932 [1]; 1000 nM, time (day): 4) | growth inhibition by drug alone (U-2932 [1]; 1000 nM, time (day): 5) | growth inhibition by drug alone (U-2932 [1]; 1000 nM, time (day): 6) | growth inhibition by drug plus 177Lu-lilotomab satetraxetan (U-2932 [2]; 10 nM, time (day): 3) | growth inhibition by drug plus 177Lu-lilotomab satetraxetan (U-2932 [2]; 10 nM, time (day): 4) | growth inhibition by drug plus 177Lu-lilotomab satetraxetan (U-2932 [2]; 10 nM, time (day): 5) | growth inhibition by drug plus 177Lu-lilotomab satetraxetan (U-2932 [2]; 10 nM, time (day): 6) | growth inhibition by drug plus 177Lu-lilotomab satetraxetan (U-2932 [2]; 1000 nM, time (day): 3) | growth inhibition by drug plus 177Lu-lilotomab satetraxetan (U-2932 [2]; 1000 nM, time (day): 4) | growth inhibition by drug plus 177Lu-lilotomab satetraxetan (U-2932 [2]; 1000 nM, time (day): 5) | growth inhibition by drug plus 177Lu-lilotomab satetraxetan (U-2932 [2]; 1000 nM, time (day): 6) | growth inhibition by drug plus 177Lu-lilotomab satetraxetan (RIVA [3]; 10 nM, time (day): 3) | growth inhibition by drug plus 177Lu-lilotomab satetraxetan (RIVA [3]; 10 nM, time (day): 4) | growth inhibition by drug plus 177Lu-lilotomab satetraxetan (RIVA [3]; 10 nM, time (day): 5) | growth inhibition by drug plus 177Lu-lilotomab satetraxetan (RIVA [3]; 10 nM, time (day): 6) | growth inhibition by drug plus 177Lu-lilotomab satetraxetan (RIVA [3]; 100 nM, time (day): 3) | growth inhibition by drug plus 177Lu-lilotomab satetraxetan (RIVA [3]; 100 nM, time (day): 4) | growth inhibition by drug plus 177Lu-lilotomab satetraxetan (RIVA [3]; 100 nM, time (day): 5) | growth inhibition by drug plus 177Lu-lilotomab satetraxetan (RIVA [3]; 100 nM, time (day): 6) | growth inhibition by drug alone (RIVA [4]; 10 nM, time (day): 3) | growth inhibition by drug alone (RIVA [4]; 10 nM, time (day): 4) | growth inhibition by drug alone (RIVA [4]; 10 nM, time (day): 5) | growth inhibition by drug alone (RIVA [4]; 10 nM, time (day): 6) | growth inhibition by drug alone (RIVA [4]; 100 nM, time (day): 3) | growth inhibition by drug alone (RIVA [4]; 100 nM, time (day): 4) | growth inhibition by drug alone (RIVA [4]; 100 nM, time (day): 5) | growth inhibition by drug alone (RIVA [4]; 100 nM, time (day): 6)
1 | Cc1cc(O)c2c(c1)C(=O)c1cccc(O)c1C2=O [Chrysophanic acid (Chrysophanol)] | -0.0586 | -0.0671 | -0.0488 | 0.0657 | -0.0803 | -0.0522 | -0.0654 | 0.0406 | -0.0546 | -0.0035 | 0.0467 | 0.1 | -0.0941 | -0.0464 | -0.00693 | 0.13 | 0.425 | 0.48 | 0.511 | 0.511 | 0.489 | 0.543 | 0.559 | 0.574 | – | – | – | – | – | – | – | –
2 | Cc1c(C(=O)Nc2ccc(N3C[C@@H](C)O[C@@H](C)C3)nc2)cccc1-c1ccc(OC(F)(F)F)cc1 [LDE225 (NVP-LDE225, Erismodegib)] | 0.0297 | 0.0258 | -0.0417 | -0.121 | -0.0141 | 0.0478 | 0.023 | -0.177 | 0.00969 | 0.0196 | 0.033 | 0.15 | -0.0204 | 0.153 | 0.159 | 0.189 | 0.366 | 0.504 | 0.517 | 0.547 | 0.384 | 0.483 | 0.482 | 0.47 | -0.0165 | -0.00347 | -0.0773 | -0.419 | -0.213 | -0.137 | -0.143 | -0.258
3 | NC(=O)Nc1sc(-c2ccc(F)cc2)cc1C(N)=O | 0.0734 | 0.0553 | 0.0297 | -0.262 | 0.197 | 0.229 | 0.176 | 0.239 | 0.0182 | 0.0728 | 0.0938 | 0.118 | 0.334 | 0.356 | 0.397 | 0.502 | 0.484 | 0.574 | 0.584 | 0.586 | 0.259 | 0.411 | 0.413 | 0.434 | – | – | – | – | – | – | – | –
4 | CCOC(=O)C1=C[C@]2(CC)CCCN3CCc4c(n1c1ccccc41)[C@@H]32 [Vinpocetine (Cavinton)] | -0.0944 | -0.0619 | -0.0289 | 0.127 | 0.0303 | 0.0355 | 0.0149 | 0.00297 | -0.0659 | -0.0355 | -0.00313 | 0.159 | 0.000715 | 0.0172 | 0.0304 | 0.134 | 0.457 | 0.533 | 0.549 | 0.545 | 0.362 | 0.396 | 0.4 | 0.377 | -0.107 | -0.13 | -0.129 | -0.167 | 0.0294 | -0.03 | -0.0621 | -0.112
5 | CC(C)n1nc(-c2ccc3oc(N)nc3c2)c2c(N)ncnc21 | 0.366 | 0.275 | 0.188 | 0.215 | 0.912 | 0.912 | 0.917 | 0.929 | 0.352 | 0.294 | 0.31 | 0.355 | 0.908 | 0.905 | 0.918 | 0.937 | 0.595 | 0.576 | 0.586 | 0.587 | 0.816 | 0.84 | 0.835 | 0.833 | – | – | – | – | – | – | – | –
6 | CCn1c(-c2nonc2N)nc2c(C#CC(C)(C)O)ncc(OC[C@H]3CCCNC3)c21 | 0.0651 | 0.0169 | -0.0977 | -0.22 | 0.654 | 0.769 | 0.826 | 0.861 | -0.0148 | 0.000859 | -0.00972 | 0.0167 | 0.596 | 0.736 | 0.792 | 0.836 | 0.28 | 0.464 | 0.475 | 0.494 | 0.315 | 0.41 | 0.42 | 0.413 | – | – | – | – | – | – | – | –
7 | CC(NC(=O)c1ccccc1/N=C/c1c(O)ccc2ccccc12)c1ccccc1 (stereo not given) [Sirtinol] | 0.0874 | 0.0846 | 0.0103 | -0.0559 | 0.00453 | 0.0486 | -0.0294 | -0.196 | 0.0459 | 0.0759 | 0.116 | 0.164 | -0.00947 | 0.0904 | 0.0917 | 0.101 | 0.345 | 0.472 | 0.506 | 0.526 | 0.436 | 0.523 | 0.536 | 0.529 | – | – | – | – | – | – | – | –
8 | CCCC(CCC)C(=O)O [Valproic acid sodium salt (Sodium valproate)] | 0.135 | 0.0829 | -0.0268 | -0.0189 | -0.0134 | 0.0276 | -0.0122 | -0.131 | 0.0169 | 0.0448 | 0.0823 | 0.106 | -0.06 | 0.0571 | 0.0167 | 0.0659 | 0.442 | 0.551 | 0.566 | 0.583 | 0.469 | 0.539 | 0.543 | 0.523 | -0.0545 | -0.0344 | -0.0932 | -0.3 | 0.0331 | 0.00236 | -0.00506 | -0.0995
9 | CNC(=O)c1cc(COc2nnc(Nc3ccc(Cl)cc3)c3ccoc23)ccn1 [Telatinib (BAY 57-9352)] | -0.0124 | 0.00544 | -0.0774 | -0.272 | -0.0825 | -0.0325 | -0.0739 | -0.229 | -0.0402 | -0.000867 | 0.00308 | 0.0503 | -0.145 | -0.0474 | -0.0515 | 0.00564 | 0.351 | 0.487 | 0.503 | 0.502 | 0.316 | 0.416 | 0.413 | 0.391 | – | – | – | – | – | – | – | –
